The record followed here is PubChem BioAssay AID1981 (Southern Research Specialized Biocontainment Screening …, 2009).

In all, about 2,200 compounds went through this assay and about 480 (22%) were called active. How the calls were made is not given here. A selection follows. Results with a measured potency or affinity are listed apart.

A short description of the assay: S. Typhimurium GFP fluorescence modified counterscreen for PhoP regulon inhibitor project dose response (AID 1981). The following applies: 4 h; series mostly up to 150 µM.
On to `CCOC(=O)c1ccccc1C(=O)N1CCOCCOCCOCC1`, for which the call was inactive. The same measure for `CCOC(=O)c1c(-c2ccc(C)o2)csc1N`: “inactive”; for `O=C1N2CCCc3cccc(c32)C12Nc1ccccc1S2` (stereo unspecified): “inactive”.

Turning to `N/C(=N\OC(=O)c1cccs1)C1(c2ccc(Cl)cc2Cl)CC1`, the result was inactive. As for `Nc1c(C(=O)Nc2ccc(F)cc2)sc2nc(-c3ccco3)ccc12`, the result was inactive. The same measure for `CCOc1ccc(N/C=C/C(=O)c2ccc(OC)cc2)c([N+](=O)[O-])c1`: “inactive”. As for `CCCCOC(=O)CSc1nc2c(c(=O)[nH]c(=O)n2C)n1C/C=C(\C)Cl`, the compound was called inactive. The result for `CCCCCCOC(=O)Sc1nc2ccccc2o1` reads “inactive”; that for `O=S1(=O)C=CC(Nc2ccccc2)C1` (stereo unspecified), “inactive”.

As to `C=CCNC(=O)C(=O)NN=C1CCN(C)CC1`, the result was inactive. For `COc1cccc(C(=O)Oc2c(CN3CCOCC3)cc(Cl)c3cccnc23)c1`, the compound was called inactive. The same measure for `COc1ccc2nc(NC(=O)C3CCCN3S(=O)(=O)c3ccc(C)cc3)sc2c1` (stereo unspecified): “inactive”. As for `c1ccc2[nH]c(CSc3nccs3)nc2c1`, the call was inactive.

As for `CC(=O)c1ccc(NC(=S)NC(NC(=O)c2ccco2)C(Cl)(Cl)Cl)cc1` (stereo unspecified), the outcome was inactive. Regarding `CN(C)c1ccc([C@@H]2[C@@H]([N+](=O)[O-])[C@H]3C=Cc4ccccc4N3[C@H]2C(=O)c2ccc(Cl)cc2)cc1`, the call was inactive. In the case of `O=C(O)c1cc(O)c2c(c1)[C@@H]([C@H]1c3cc(C(=O)O)cc(O)c3C(=O)c3c(O[C@@H]4O[C@H](CO)[C@@H](O)[C@H](O)[C@H]4O)cccc31)c1cccc(OC3O[C@H](CO)[C@@H](O)[C@H](O)[C@H]3O)c1C2=O` (stereo partly specified), the compound was classed as inactive. The result for `O=C(CCN1C(=O)C2C3C=CC(C3)C2C1=O)N1CCN(c2cccc(Cl)c2)CC1` (stereo unspecified) reads “inactive”; that for `CCCOc1ccc(C2NC(=S)NC(c3ccccc3)=C2C(=O)Nc2ccc(C)cc2)cc1OC` (stereo unspecified), “inactive”; that for `CCOC(=O)c1c(C)[nH]c(C)c1C(=O)COC(=O)/C=C/c1cccc(F)c1`, “inactive”. The same measure for `c1ccc2c3c([nH]c2c1)-c1[nH]ncc1CC3`: “inactive”. The result for `COc1ccc(CCN2CC3=C(C2=O)C(c2ccccc2)NC(=O)N3C)cc1OC` (stereo unspecified) reads “inactive”. Turning to `CC1CCN(S(=O)(=O)c2cccc(C(=O)N(C)C3CCS(=O)(=O)C3)c2)CC1` (stereo unspecified), the outcome was inactive. As for `COc1ccc(O)c(/C=c2/sc3nc4cc(C)c(C)cc4n3c2=O)c1`, the outcome was inactive.

Consider `CC(=O)Nc1cccc(OCC(=O)Nc2ccc(F)cc2)c1`, for which the compound was called inactive. The same measure for `O=C1CSc2ccccc2N1Cc1ccc(F)cc1`: “inactive”. The same measure for `CN1CCN(C(c2cccc(C(F)(F)F)c2)c2nnnn2C(C)(C)C)CC1` (stereo unspecified): “inactive”. The same measure for `COc1ccccc1N1CCN(C(CNS(=O)(=O)c2ccccc2)c2cccnc2)CC1` (stereo unspecified): “inactive”; for `CC(=O)c1cccc(NC(=O)Nc2cc3sccc3n2C)c1`: “inactive”; for `O=C(CN1C(=O)COc2ccccc21)Nc1ccc(F)cc1`: “inactive”. `O=C(O)C1CC=CCC1C(=O)NC12CC3CC(CC(C3)C1)C2` (stereo unspecified): the outcome was inactive. The same measure for `CSCCC(NC(=O)c1cccc(C)c1)C(=O)OCC(=O)NC(=O)c1cccn1C` (stereo unspecified): “inactive”; for `CCOC(=O)C1=C(c2ccccc2)N=C2SCC(=O)N2C1c1ccc(O)c(OC)c1` (stereo unspecified): “inactive”. Take `COC(=O)Cn1cc(C(=O)c2ccco2)c2ccccc21`: the call was inactive. The result for `CCCCn1cnc2sc(-c3ccccc3)cc2c1=O` reads “inactive”. As to `Cc1cc2oc(=O)cc(CSc3nc(N)cc(N)n3)c2cc1C`, the outcome was inactive.

Take `CC1CCN(c2ccc(NC(=S)NC(=O)c3ccc(-c4cccc([N+](=O)[O-])c4)o3)cc2)CC1`: the compound was classed as inactive. With `COc1ccc(-c2csc(Nc3cccnc3)n2)cc1`, the outcome was inactive. Regarding `Nc1nnc(SCCOc2ccc(Br)cc2)s1`, the call was inactive. For the compound `c1ccc(-c2cnn3nnnc3n2)cc1`, the compound was classed as inactive.

Consider `CC(C)CNC(=S)NC1CCCC1`, for which the compound was called inactive.

`Cc1cc(/C=N/n2cnnc2)c(C)n1-c1ccc(OCc2ccc(F)cc2)cc1`: the result was inactive.

On to `COc1ccc(/C=C/c2nc3ccccc3n2Cc2ccccc2OC)cc1`, for which the result was inactive.

On to `COc1cccc(-n2c(N)c(C(=O)Nc3c(C)n(C)n(-c4ccccc4)c3=O)c3nc4ccccc4nc32)c1`, for which the result was inactive.

Take `COc1cccc(NC(=S)N/N=C2\CC(C)(C)Oc3ccc(O)cc32)c1`: the result was inactive. With `CCc1cc2c(NCCC(=O)O)nc(C)nc2s1`, the outcome was inactive.

For the compound `CN1c2ccccc2C(O)=C(C(=O)Nc2ccccc2)S1(=O)=O`, the compound was called inactive. Regarding `O=C(Nc1cccc2ccccc12)c1ccc(Cn2cc(Cl)cn2)cc1`, the outcome was inactive. The same measure for `Cc1cc(C)n(-c2nc(NCCN(C)C)c3c4c(sc3n2)CCCC4)n1`: “inactive”; for `Cc1ccc(-c2nnn(CC(=O)Nc3ccccc3-c3ccccc3)n2)c(-n2cnnn2)c1`: “inactive”; for `c1ccc(COc2cccc(CN3CCN(c4ccccn4)CC3)c2)cc1`: “inactive”. `Cc1cc(C(C)c2ccccc2)c(O)c(CN2CCOCC2)c1C` (stereo unspecified): the compound was classed as inactive. Turning to `O=c1[nH]c(CN2CCCCC2)nc2ccccc12`, the result was inactive. The result for `N#Cc1ccc(COC(=O)c2ccc3c(=O)[nH]c(CN4CCOCC4)nc3c2)cc1` reads “inactive”. The result for `CC1C(C#N)=C(N)OC2=C1C(=O)CCC2` (stereo unspecified) reads “inactive”; that for `COc1ccc(C2C(C#N)=C(N)OC3=C2C(=O)CCC3)cc1Cn1cc([N+](=O)[O-])cn1` (stereo unspecified), “inactive”. The result for `CCN(CC)CCCn1c(=S)[nH]c2cc(OC)c(OC)cc2c1=O` reads “inactive”.

Take `Cn1c(CO)cnc1SCc1ccc([N+](=O)[O-])cc1`: the outcome was inactive. The result for `COc1ccccc1Nc1nc(-c2c(C)[nH]c3ccccc23)cs1` reads “inactive”; that for `CCc1ccc(OCC(=O)Nc2ccc(-c3cc4ccccc4oc3=O)c(OC)c2)cc1`, “inactive”. The same measure for `COc1ccc2oc(=O)cc(C)c2c1`: “inactive”; for `COc1ccc(S(=O)(=O)n2ccc(-c3ccc(OCCN(C)c4ccccn4)cc3)n2)cc1`: “inactive”; for `OCCNc1ccc(Cl)cc1`: “inactive”. In the case of `NNC(=S)Nc1ccc(Cl)cc1`, the compound was classed as inactive. `Cc1ccc(S(=O)(=O)NC2c3cccc4cccc(c34)C2Sc2n[nH]c(N)n2)cc1` (stereo unspecified): the call was inactive. The same measure for `Brc1ccc(-c2cnc3n2CCCC3)cc1`: “inactive”; for `CCCNC1=C(C)C(=O)C2=C(C1=O)C(COC(N)=O)[C@]1(OC)C3NC3CN21` (stereo partly specified): “inactive”; for `Cc1ccc(S(=O)(=O)c2c(N)n(NC(=O)c3ccco3)c3nc4ccccc4nc23)cc1`: “inactive”. The same measure for `O=C(c1cnsn1)N1CCN(c2ccccc2)CC1`: “inactive”; for `COc1ccc(OC)c(C2C=C(C34CC5CC(CC(C5)C3)C4)NC(=S)N2)c1` (stereo unspecified): “inactive”. Take `O=C(c1[nH]ncc1-c1ccc(Cl)cc1)C1CO1` (stereo unspecified): the result was inactive. The same measure for `O=C(CSCc1cccc(CSCC(=O)Nc2ccc3ccccc3c2)n1)Nc1ccc2ccccc2c1`: “inactive”.

`c1ccc(CSc2nnc(-c3ccncc3)o2)cc1`: the compound was called inactive. The same measure for `C=CCNc1nnc(Cl)c2ccccc12`: “inactive”; for `S=C(NCc1ccncc1)Nc1ccc(Cl)c(Cl)c1`: “inactive”. In the case of `Cc1cc(-c2csc(NC(=O)c3ccccc3C(F)(F)F)n2)c(C)n1Cc1ccccc1`, the call was inactive. The result for `Oc1ccccc1Nc1nc(NCc2ccco2)c2ccccc2n1` reads “inactive”. For `c1ccc(CNc2ncnc3ccccc23)cc1`, the call was inactive.

Take `Cc1ccc(-c2nc(NCc3cccnc3)c3ccccc3n2)cc1`: the compound was classed as inactive. The result for `c1ccc(CNc2nc(N3CCN(Cc4ccccc4)CC3)nc3ccccc23)cc1` reads “inactive”.

As to `Cc1ccc2[nH]c3c(NCc4ccco4)ncnc3c2c1`, the compound was called inactive. The same measure for `c1ccc(CN2CCN(c3nc(NCc4ccco4)c4ccccc4n3)CC2)cc1`: “inactive”; for `c1coc(CNc2ncnc3ccccc23)c1`: “inactive”; for `Cc1cccc(C(=O)NC(NCc2ccco2)C(Cl)(Cl)Cl)c1` (stereo unspecified): “inactive”.

In the case of `O=C(c1ccccc1)N1CCN(c2ccc([N+](=O)[O-])c(NCc3ccco3)c2)CC1`, the outcome was inactive. The same measure for `C/C(=N/NC(=O)Cc1cccn1C)c1ccccc1`: “inactive”. As for `COc1ccc(NC(=O)CCNS(=O)(=O)c2ccc3c(c2)CCC(=O)N3)cc1`, the compound was classed as inactive.

Consider `O=C(Nc1nccs1)c1cc(-c2ccco2)nc2ccccc12`, for which the compound was called inactive.

`Cc1cn([C@H]2C[C@H](N=[N+]=[N-])[C@@H](CO)O2)c(=O)[nH]c1=O`: the outcome was inactive. The same measure for `COc1cccc(-c2nnc3sc(-c4ccc(C)cc4)nn23)c1`: “inactive”; for `CN(CC(=O)N1CCN(c2ccccn2)CC1)S(=O)(=O)c1ccc2ccccc2c1`: “inactive”. For `Cn1nnnc1SCC(=O)NC1CCCCC1`, the compound was classed as inactive. The result for `Nc1nnc(SCc2ccc(F)cc2Cl)s1` reads “inactive”; that for `Cn1c(C(O)c2ccc(Br)cc2)nc(Cl)c1Cl` (stereo unspecified), “inactive”; that for `CCC1C2CN(C(C)=O)CC=C2C(C#N)=C(N)C1(C#N)C#N` (stereo unspecified), “inactive”. The same measure for `Clc1ccc(-n2ncc3c(NCc4cccs4)ncnc32)cc1`: “inactive”. The result for `CCn1c(Cc2ccccc2)nnc1SCC(=O)Nc1nc(C)c(C)s1` reads “inactive”; that for `Nc1ccc2oc3ccccc3c2c1`, “inactive”. On to `CCOc1cc(C2C(C(=O)OC)=C(C)N=C3SCCC(=O)N32)ccc1OC(C)=O` (stereo unspecified), for which the outcome was inactive. The result for `CCCn1c(/N=C/c2ccc3c(c2)OCO3)nc2ccccc21` reads “inactive”.

Regarding `Cc1ccc(NS(=O)(=O)c2ccccc2)c2c1CC(C)(C)O2`, the outcome was inactive. The same measure for `COc1ccc(NC(=O)C(Sc2nnc(-c3ccncc3)n2-c2ccccc2C)c2ccccc2)cc1Cl` (stereo unspecified): “inactive”. The result for `CC(=O)Cn1cnc2sc(-c3ccccc3)cc2c1=O` reads “inactive”; that for `C/C(=N\Nc1nc2ccccc2[nH]1)c1ccc(Cl)s1`, “inactive”; that for `C/C(=N\Nc1nc2ccccc2[nH]1)c1cccs1`, “inactive”. The result for `O=S(=O)(c1ccc(N2CCCC2c2nc3ccccc3s2)nc1)N1CCOCC1` (stereo unspecified) reads “inactive”; that for `O=C(/C=C/c1cccs1)N1CCN(Cc2ccc3c(c2)OCO3)CC1`, “inactive”; that for `CC(C)(C)NS(=O)(=O)c1ccc(CCC(=O)N2CCOCC2)cc1`, “inactive”. Take `Cc1cc(C(=O)CSc2nnnn2C)c(C)n1-c1ccc2c(c1)OCCO2`: the outcome was inactive. The same measure for `COC(=O)c1c(C)oc2ccc(NS(=O)(=O)c3cccs3)cc12`: “inactive”. The same measure for `C(=N\N1CCN(Cc2ccccc2)CC1)/c1cccnc1`: “inactive”; for `Cc1cc(N/N=C/c2cccc(Cl)c2)nc(NCc2ccccc2)n1`: “inactive”.
